In PubChem BioAssay:
“And” between values parts separate entries of the source, which are not always exact repeats. Equal entries are not always repeated. A number with no mark means an inactive call. How the calls were made is not given here. Positions of bridges follow the written chain, without caps; N, C: chain ends. Non-standard residues stand in square brackets, D forms with d. Residues, ends and D or L forms follow the SMILES beside them. ξ: configuration not given here. *: point of attachment. ξDab(CH2SO3H) = NC(CCNCS(=O)(=O)O)C(=O)O; Heptanoyl(6-Me) = CC(C)CCCCC(=O)*; Orn = NCCC[CH](N)C(=O)O; Dab = NCC[CH](N)C(=O)O

System: Aerobactin synthetase IucA (Klebsiella pneumoniae hvKP1)
Assay: Biochemical IucA enzyme inhibition primary screen of the Spectrum library (AID 1346200);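 further: 100% = wells without compound and 0% = wells lacking enzyme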
Conditions: malachite green pyrophosphate, A620, at 8 µM, stronger effect = lower value

Row | Compound | activity remaining
1 | COc1cc(/C=C/C(=O)N2CCC=CC2=O)cc(OC)c1OC | 95.4%
2 | CC(=O)O[C@H]1CCC2(C)C3=C(CCC2C1(C)C)[C@]1(C)CCC(C(C)CCC=C(C)C)[C@@]1(C)CC3 (stereo not given in full) | 111%
3 | OC[C@H]1O[C@@](CO)(O[C@@H]2O[C@H](CO)[C@@H](O)[C@H](O)[C@H]2O)[C@@H](O[C@@H]2O[C@H](CO)[C@@H](O)[C@H](O)[C@H]2O)[C@@H]1O | 82.4%
4 | CCC(=O)OC1[C@@H]2CC3=C4CC(=O)O[C@@H](c5ccoc5)[C@]4(C)CCC3C(C)(C2=O)[C@@H](CC(=O)OC)C1(C)C (stereo not given in full) | 121%
5 | CCN(CC)Cc1ccc(Nc2ccnc3cc(Cl)ccc23)cc1O | 102%
6 | O=C1C=CC(=C(c2ccc(O)cc2)c2ccc(O)cc2)C=C1 | 105%
7 | C=C1C(=O)OC2CC1C(OC(C)=O)C/C(C)=C/CC/C(C)=C/CC[C@]2(C)O (stereo not given in full) | 123%
8 | O=C(OCc1ccccc1)c1ccccc1 | 108%
9 | CC(C)[C@H](N)C(=O)OCCOCn1cnc2c(=O)[nH]c(N)nc21 | 122%
10 | C=C1C(=O)O[C@@H]2C[C@@]3(C)CCC[C@H](C)C3=C[C@H]12 | 97.8%
11 | CC(=O)Oc1cc2c(c(C)c1OC(C)=O)CC1OC13[C@@]2(C)CC[C@@]1(C)C2C[C@](C)(C(=O)O)CC[C@]2(C)CC[C@]31C (stereo not given in full) | 101%
12 | CC(=O)OCC(=O)[C@@]1(O)[C@H](OC(C)=O)CC2C3CCC4=CC(=O)C=C[C@]4(C)[C@@]3(F)[C@@H](O)C[C@@]21C (stereo not given in full) | 120%
13 | O=c1cc(-c2cc(O)c(O)c(O)c2)oc2cc(O)cc(O)c12 | 101%
14 | C=CC1=C(C(=O)O)N2C(=O)[C@@H](NC(=O)/C(=N\O)c3csc(N)n3)[C@H]2SC1 (stereo in doubt) | 103%
15 | Nc1nccs1 | 89.3%
16 | COc1ccc2ccc(=O)oc2c1 | 114%
17 | CC(=O)Oc1cc(-c2coc3cc(OC(C)=O)c(OC(C)=O)c(OC(C)=O)c3c2=O)cc(OC(C)=O)c1OC(C)=O | 88.1%
18 | CC(CCC(=O)O)[C@H]1CCC2C3C[C@H](O)[C@@H]4C[C@H](O)CC[C@]4(C)C3CC[C@@]21C (stereo not given in full) | 104%
19 | CCC(=O)OCC(=O)[C@@]1(OC(=O)CC)[C@H](C)CC2C3C([C@@H](O)C[C@@]21C)[C@@]1(C)C=CC(=O)C=C1C[C@H]3Cl (stereo not given in full) | 106%
20 | CCOc1ccc(NC(C)=O)cc1 | 97.1%

Row | Compound | activity remaining
21 | NC[C@H]1O[C@H](O[C@H]2C(O[C@@H]3O[C@H](CO)[C@@H](O)[C@H]3O)[C@@H](O)[C@H](N)C[C@@H]2N)[C@H](N)[C@@H](O)[C@@H]1O (stereo not given in full) | 123%
22 | COC(=O)N/N=C/c1c[n+]([O-])c2ccccc2[n+]1[O-] | 109%
23 | CO/N=C(\C(=O)NC1C(=O)N2C(C(=O)OCOC(=O)C(C)(C)C)=C(/C=C\c3scnc3C)CSC12)c1csc(N)n1 (stereo not given) | 120%
24 | CN1C(C(=O)Nc2ccccn2)=C(O)c2sccc2S1(=O)=O | 82.2%
25 | CC(=O)O[C@H]1C[C@@H](OC(C)=O)C(C)(C)C2C[C@@H](OC(C)=O)[C@@]3(C)C4=CC(=O)O[C@@H](c5ccoc5)[C@]4(C)CCC3[C@]21C (stereo not given in full) | 102%
26 | COc1c2ccoc2c(OC)c2oc(=O)ccc12 | 121%
27 | C[N+]1(C)CCCC(OC(=O)C(O)(c2ccccc2)c2ccccc2)C1 (stereo not given) | 111%
28 | C[C@H](CC(=O)C1OC1(C)C)[C@H]1C(=O)C[C@@]2(C)C3=CCC4C(C)(C)[C@@H](O[C@@H]5OC[C@@H](O)[C@H](O)[C@H]5O)CC[C@@]45C[C@@]35[C@@H](O)C[C@]12C (stereo not given in full) | 91.8%
29 | NC[C@H]1O[C@H](OC2[C@@H](N)C[C@@H](N)[C@H](O[C@H]3O[C@H](CO)[C@@H](O)[C@H](N)[C@H]3O)[C@H]2O)[C@H](O)[C@@H](O)[C@@H]1O (stereo not given in full) | 97%
30 | Cn1c(=O)[nH]c(=O)c2[nH]cnc21 | 109%
31 | C=C1C2CC[C@@]3(C)[C@H](c4ccoc4)OC(=O)C[C@]13O[C@H]1CC(=O)C(C)(C)[C@H](C(O)C(=O)OC)[C@@]21C (stereo not given in full) | 95.2%
32 | C/C=C(/C)C(=O)O[C@@H]1[C@H](OC(C)=O)[C@@]2(CO)C(CC1(C)C)C1=CCC3[C@@]4(C)CC[C@H](O[C@@H]5O[C@H](C(=O)O)[C@@H](O[C@@H]6O[C@H](CO)[C@@H](O)[C@H](O)[C@H]6O)[C@H](O)[C@H]5O[C@@H]5O[C@H](CO)[C@@H](O)[C@H](O)[C@H]5O)[C@](C)(CO)C4CC[C@@]3(C)[C@]1(C)C[C@H]2O (stereo not given in full) | 119%
33 | CN1CCc2cccc3c2C1Cc1ccc(O)c(O)c1-3 (stereo not given) | 87.4%
34 | CCN1CCCC(OC(=O)C(c2ccccc2)c2ccccc2)C1 (stereo not given) | 110%
35 | CC(=O)O[C@]1(C)CC[C@@]23CC1C(C)(C)[C@@H]2CC[C@H]3C | 102%
36 | OCCc1ccccc1 | 117%
37 | C#C[C@]1(O)CCC2C3CCC4=CC(=O)CC[C@@H]4C3CC[C@@]21C (stereo not given in full) | 108%
38 | CC(C)CC1NC(=O)C(CCCN)NC(=O)C(C(C)C)NC(=O)C2CCCN2C(=O)C(Cc2ccccc2)NC(=O)C(CC(C)C)NC(=O)C(CCCN)NC(=O)C(C(C)C)NC(=O)C2CCCN2C(=O)C(Cc2ccccc2)NC1=O (stereo not given) (cyclo(FPV[Orn]LFPV[Orn]L); configuration not given here) | 122%
39 | CC(C)CC1C(=O)N2CCC[C@H]2C2(O)O[C@](NC(=O)C3C=C4c5cccc6[nH]c(Br)c(c56)C[C@H]4N(C)C3)(C(C)C)C(=O)N12 (stereo not given in full) | 113%
40 | O=C(/C=C/c1ccccc1)O[C@H]1C[C@@H](O)[C@]2(O)C=CO[C@@H](O[C@@H]3O[C@H](CO)[C@@H](O)[C@H](O)[C@H]3O)[C@H]12 | 108%

Row | Compound | activity remaining
41 | CC(C)/C(O)=C1/C(=O)O[C@@H](c2ccoc2)[C@]2(C)C(O)[C@@H](O)[C@@]34OC5(C)OC67CC(C)(C(O)[C@]6(O)[C@@H](O)[C@]3(O5)C12)[C@H](CC(=O)O)[C@]74C (stereo not given in full) | 92.7%
42 | C[C@H](CCC(=O)O)[C@H]1CCC2C3C(CC[C@@]21C)[C@@]1(C)CC[C@@H](O)C[C@H]1C[C@@H]3O (stereo not given in full) | 105%
43 | COC(=O)C[C@H]1C2(C)CC34OC5(C)O[C@@]6([C@H](OC(C)=O)C(OC(C)=O)[C@]7(C)C(/C(=C(/O)C(C)C)C(=O)O[C@H]7c7ccoc7)[C@@]6(O5)[C@H](OC(C)=O)[C@@]3(O)C2OC(=O)C(C)C)[C@]14C (stereo not given in full) | 104%
44 | C[C@H]1COC2=C1C(=O)C(=O)c1c2ccc2c1CCCC2(C)C | 106%
45 | CN(N=O)C(=O)N[C@@H]1[C@@H](O)[C@H](O)[C@@H](CO)O[C@@H]1O | 112%
46 | C[N+]12CCC(CC1)C(OC(=O)C(O)(c1ccccc1)c1ccccc1)C2 (stereo not given) | 111%
47 | O=C(Cc1cccs1)NC1C(=O)N2C(C(=O)[O-])=C(C[n+]3ccccc3)CSC12 (stereo not given) | 109%
48 | COc1c2ccoc2nc2c(OC)c(OCC(O)C(C)(C)O)ccc12 (stereo not given) | 98%
49 | CC(C(=O)O)c1ccc(-c2ccccc2)c(F)c1 (stereo not given) | 104%
50 | CO/N=C1\CN(c2nc3c(cc2F)c(=O)c(C(=O)O)cn3C2CC2)CC1CN (stereo not given) | 106%
51 | CC(C)c1nc(N(C)S(C)(=O)=O)nc(-c2ccc(F)cc2)c1/C=C/[C@@H](O)C[C@@H](O)CC(=O)O | 124%
52 | OC[C@H]1O[C@@H](O[C@@H]2[C@@H](CO)O[C@](O)(CO)[C@H]2O)[C@H](O)[C@@H](O)[C@H]1O | 121%
53 | OC1CC2CCCC(C1)N2Cc1ccccc1 (stereo not given) | 93.4%
54 | Oc1ccc([C@H]2Oc3cc(O)cc(O)c3C[C@H]2O)cc1 | 113%
55 | CCC(C)C1NC(=O)C(CCNCS(=O)(=O)O)NC(=O)C(NC(=O)C(CCNCS(=O)(=O)O)NC(=O)C(NC(=O)C(CCNCS(=O)(=O)O)NC(=O)CCCCC(C)C)C(C)O)CCNC(=O)C(C(C)O)NC(=O)C(CCNCS(=O)(=O)O)NC(=O)C(CCNCS(=O)(=O)O)NC(=O)C(C(C)CC)NC1=O (stereo not given) ({Heptanoyl(6-Me)}-[ξDab(CH2SO3H)]T[ξDab(CH2SO3H)][Dab][ξDab(CH2SO3H)]II[ξDab(CH2SO3H)][ξDab(CH2SO3H)]T; lactam 4-C; configuration not given here) | 120%
56 | CO/N=C(/C(=O)N[C@@H]1C(=O)N2C(C(=O)O)=C(COC(C)=O)CS[C@H]12)c1csc(N)n1 | 117%
57 | Cn1nnnc1SCC1=C(C(=O)O)N2C(=O)C(NC(=O)C(OC=O)c3ccccc3)C2SC1 (stereo not given) | 118%
58 | CC(=O)OC/C=C(C)/C=C/C=C(C)/C=C/C1=C(C)CCCC1(C)C | 92.2%
59 | NCCOB(c1ccccc1)c1ccccc1 | 97.5% and 103%
60 | Cc1onc(-c2ccccc2Cl)c1C(=O)N[C@@H]1C(=O)N2[C@@H]1SC(C)(C)[C@@H]2C(=O)O | 96.2%
